The list is not random: actives were taken first. Their share in the collection is about 0.78%.
RGS7-Gao – modulates binding of RGS7 to human Galphao. P09471. Multiplexed bead flow cytometry; actives lie on both sides. binding response (% of control), % at 10 µM. hit rate 0.35% among 220,000. AID 1439; in the data active means binding response below about 49% or above about 150%; inconclusive means no clear call, values can overlap the other calls; inactive means in between;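 further: fluorescent Galphao held in activated GDP-AlF4 state binding bead-coupled RGS7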
Target sequence (P09471 whole entry, looked up): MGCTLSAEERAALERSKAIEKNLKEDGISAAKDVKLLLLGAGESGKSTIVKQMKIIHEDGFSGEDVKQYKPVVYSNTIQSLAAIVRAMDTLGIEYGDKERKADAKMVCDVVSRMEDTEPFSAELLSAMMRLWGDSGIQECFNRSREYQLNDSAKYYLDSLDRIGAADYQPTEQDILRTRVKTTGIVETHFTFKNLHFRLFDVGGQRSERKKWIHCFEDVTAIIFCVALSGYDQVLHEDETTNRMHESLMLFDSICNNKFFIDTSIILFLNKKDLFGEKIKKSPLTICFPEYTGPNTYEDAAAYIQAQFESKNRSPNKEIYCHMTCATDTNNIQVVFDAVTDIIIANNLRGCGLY
RGS4-Gao reg – human RGS4-Galphao interaction regulation; Multiplexed bead flow cytometry, RGS4-Galphao binding; actives lie on both sides; binding response (% of control), % at 10 µM; P09471; hit rate 0.33% among 220,000; AID 1415; in the data active means binding response below about 49% or above about 150%; inactive means in between;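 further: fluorescent Galphao activated with aluminum fluoride binding bead-coupled RGS4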
RGS8-Gao – human RGS8-Galphao interaction regulation; multiplexed bead flow cytometry, RGS8-Galphao binding; actives lie on both sides; P09471; hit rate 0.34% among 220,000; response (percent of control binding), % at 10 µM; in the data active means response below about 60% or above about 140%; inactive means in between;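 further: Galphao activated as the GDP aluminium fluoride complex binding bead-coupled RGS8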
RGS16-Gao – RGS16-Galphao interaction regulator (human); bead-based flow cytometry RGS16-Galphao binding, fluorescence; actives lie on both sides; binding response (% of control), % at 10 µM; hit rate 0.38% among 220,000; AID 1441;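 further: Galphao activated by GDP with aluminum fluoride before binding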
Target sequence (O15492 whole entry, looked up): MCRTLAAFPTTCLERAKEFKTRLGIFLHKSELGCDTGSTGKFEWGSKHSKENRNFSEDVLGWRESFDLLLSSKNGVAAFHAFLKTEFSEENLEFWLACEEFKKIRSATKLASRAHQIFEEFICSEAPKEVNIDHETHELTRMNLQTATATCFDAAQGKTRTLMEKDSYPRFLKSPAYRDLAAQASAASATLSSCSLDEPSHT
Target sequence (P09471 whole entry, looked up): as the sequence (P09471 whole entry, looked up) above
RGS-Gao – modulates binding between human RGS4 and Galphao | shares compounds with RGS16-Gao | multiplexed bead flow cytometry, RGS–Galpha-o binding | RGS4–Galpha-o binding response, % at 10 µM | hit rate 99% among 1,600 | AID 1504;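 further: fluorescently labeled Galpha-o bound to GDP with aluminium fluoride binding biotinylated RGS beads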
Biotin-avidin – biotin-avidin bead binding disruption counter-screen | shares compounds with RGS16-Gao | streptavidin beads, fluorescein-biotin binding, flow cytometry | inhibition, % at 10 µM | 1,700 tested, under 10 active | AID 1783;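 active means inhibition above 50%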;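 further: median green fluorescence of gated singlet beads compared with DMSO control wells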
RGS8-Gao confirm – confirmation of regulators of human RGS8-Galphao interaction | shares compounds with RGS16-Gao | bead-based flow cytometry RGS8-Galphao binding, fluorescence; actives lie on both sides | binding response (% of control), % at 10 µM | hit rate 3% among 1,700 | AID 1836; in the data active means binding response below about 72% or above about 130%; inactive means in between;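 further: Galphao activated as GDP AlF4 complex before binding bead RGS8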
RGS7-Gao confirm – confirmation of regulators of human RGS7-Galphao interaction; shares compounds with RGS16-Gao; bead-based flow cytometry RGS7-Galphao binding; actives lie on both sides; response (percent of control binding), % at 10 µM; hit rate 7.8% among 1,700; AID 1837; in the data active means response below about 75% or above about 130%; inactive means in between;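 further: fluorescent Galphao activated with GDP and aluminum fluoride binding bead-coupled RGS7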
RGS16-Gao conf – RGS16-Galphao interaction regulation, single point confirmation; hit rate 4% among 1,700; bead-based flow cytometry, RGS16-Galphao binding; actives lie on both sides; response (% of control binding), % at 10 µM; shares compounds with RGS16-Gao; in the data active means response below about 74% or above about 130%; inactive means in between;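 further: Galphao activated as the GDP aluminium fluoride complex binding bead-coupled RGS16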
RGS4-Gao single – confirmation of regulators of human RGS4-Galphao interaction. shares compounds with RGS16-Gao. RGS4-Galphao binding, multiplexed bead flow cytometry; actives lie on both sides. binding response (% of control), % at 10 µM. hit rate 4% among 1,700; in the data active means binding response below about 74% or above about 130%; inactive means in between
RGS19-Gao conf – confirmation of regulators of human RGS19-Galphao interaction; bead-based flow cytometry RGS19-Galphao binding; actives lie on both sides; response (percent of control binding), % at 10 µM; shares compounds with RGS16-Gao; hit rate 5% among 1,700; in the data active means response below about 50% or above about 160%; inactive means in between
Each line names hits and unclear results; the compound was inactive in the other large screens (follow-up assays come after a bar, where shown); [ ] = another dose, or the depositor's remark. Unless noted, how the calls were made is not given here.

Cc1ccc(NC(=S)N2CCOCC2)c(C)c1	none
CC(=O)N/C(N)=N/c1nc2cc([N+](=O)[O-])ccc2o1	RGS7-Gao inconclusive | Biotin-avidin inactive | RGS8-Gao confirm inactive | RGS7-Gao confirm inactive | RGS16-Gao conf inactive | RGS4-Gao single inactive | RGS19-Gao conf inactive
Cc1ccc(NC(=O)/C(C#N)=C/c2ccc(Sc3nc(C)cc(C)n3)o2)cc1	none
Cn1c(-c2ccc(F)cc2)cnc1NCc1cc2c(cc1[N+](=O)[O-])OCO2	none
O=C(Nc1cccc2ccccc12)NC1CCS(=O)(=O)C1 (stereo not drawn)	none
COc1ccc(C(C)C)cc1S(=O)(=O)NCc1ccccn1	none
CC(C)C[C@H](NC(=O)NCc1ccc(Cl)cc1)C(=O)O	none
Cc1nn(C(C)C(=O)NCCCc2ccccc2)c(=O)c2cc3occc3n12 (stereo not drawn)	none (no result: RGS8-Gao) | Biotin-avidin inactive | RGS8-Gao confirm inactive | RGS7-Gao confirm inactive | RGS16-Gao conf inactive | RGS4-Gao single inactive | RGS19-Gao conf inactive
COc1ccccc1-n1c(-c2cn(C)nc2C)n[nH]c1=S	RGS16-Gao 13 | RGS-Gao 93 | Biotin-avidin inactive | RGS8-Gao confirm inactive | RGS7-Gao confirm inactive | RGS16-Gao conf inactive | RGS4-Gao single inactive | RGS19-Gao conf inactive
Cc1sc2ncnc(NCCCn3ccnc3)c2c1C	none
CCN1CCN(C(=S)c2ccc(OCC(=O)N3CCOCC3)cc2)CC1	RGS7-Gao 8.8, RGS4-Gao reg 8.1, RGS8-Gao 17, RGS16-Gao 5.2 | Biotin-avidin inactive | RGS8-Gao confirm inactive | RGS7-Gao confirm inactive | RGS16-Gao conf inactive | RGS4-Gao single inactive | RGS19-Gao conf inactive
O=C(Nc1ccccn1)NC1CCS(=O)(=O)C1 (stereo not drawn)	RGS16-Gao -92 | RGS-Gao 76 | Biotin-avidin inactive | RGS8-Gao confirm inactive | RGS7-Gao confirm inactive | RGS16-Gao conf inactive | RGS4-Gao single inactive | RGS19-Gao conf inactive
Cc1ccc(C(=O)CNc2ccc(Cl)cc2)cc1	none
CCc1ccc(C2CC(c3ccco3)=NN2S(C)(=O)=O)cc1 (stereo not drawn)	none (no result: RGS7-Gao, RGS4-Gao reg, RGS8-Gao, RGS16-Gao) | Biotin-avidin inactive | RGS8-Gao confirm inactive | RGS7-Gao confirm inactive | RGS16-Gao conf inactive | RGS4-Gao single inactive | RGS19-Gao conf inactive
CC(C)(C)NC(=O)c1cccc2c1OC(C)(C)C2	RGS16-Gao 20 | RGS-Gao 87 | Biotin-avidin inactive | RGS8-Gao confirm inactive | RGS7-Gao confirm inactive | RGS16-Gao conf inactive | RGS4-Gao single inactive | RGS19-Gao conf inactive
COc1cc(NC(=O)Cc2ccc(F)cc2)cc(OC)c1OC	none
O=C(CCC1CCCC1)Nc1ccc(C(=O)NCc2cccnc2)cc1	none
COc1ccccc1N(CC(=O)NC1CCCC1)C(=O)c1csnn1	none
c1ccc(-c2nccnc2-c2ccccc2)cc1	RGS7-Gao inconclusive
FC(F)Sc1nc(-c2ccccc2)c(-c2ccccc2)n1C(F)F	RGS7-Gao 174[activator] | RGS-Gao 117 | Biotin-avidin inactive | RGS8-Gao confirm inactive | RGS7-Gao confirm inactive | RGS16-Gao conf inactive | RGS4-Gao single inactive | RGS19-Gao conf inactive
COc1ccccc1NC(=O)CN(c1ccc([N+](=O)[O-])cc1)S(=O)(=O)c1ccccc1	RGS16-Gao 185[activator] | RGS-Gao 113 | Biotin-avidin inactive | RGS8-Gao confirm inactive | RGS7-Gao confirm inactive | RGS16-Gao conf inactive | RGS4-Gao single inactive | RGS19-Gao conf inactive
Cc1cc(NC(=O)CSc2nc(C(C)C)nc3sc(C)c(C)c23)no1	none
COCCCNC(=O)c1ccc(N2CCOCC2)c(NS(=O)(=O)c2ccc(OC)cc2)c1	none (no result: RGS7-Gao, RGS4-Gao reg, RGS8-Gao, RGS16-Gao) | Biotin-avidin inactive | RGS8-Gao confirm inactive | RGS7-Gao confirm inactive | RGS16-Gao conf inactive | RGS4-Gao single inactive | RGS19-Gao conf inactive
O=C(NNC(=O)c1cnccc1C(F)(F)F)c1ccccc1	RGS7-Gao inconclusive
C/C(=N/NC(=O)CNc1ccc(C)cc1)c1ccc(Cl)cc1	none (no result: RGS7-Gao, RGS4-Gao reg, RGS8-Gao, RGS16-Gao) | Biotin-avidin inactive | RGS8-Gao confirm inactive | RGS7-Gao confirm inactive | RGS16-Gao conf inactive | RGS4-Gao single inactive | RGS19-Gao conf inactive
COc1ccc(S(=O)(=O)N(C)c2c(C)n(C)n(-c3ccccc3)c2=O)cc1OC	RGS7-Gao 203[activator] | RGS-Gao 119 | Biotin-avidin inactive | RGS8-Gao confirm inactive | RGS7-Gao confirm 67 | RGS16-Gao conf 74 | RGS4-Gao single 71 | RGS19-Gao conf 50
CCN1CCN(C(=S)c2ccc(OCC(=O)NCc3ccccc3)cc2)CC1	RGS7-Gao 154[activator] | RGS-Gao 101 | Biotin-avidin inactive | RGS8-Gao confirm inactive | RGS7-Gao confirm inactive | RGS16-Gao conf inactive | RGS4-Gao single inactive | RGS19-Gao conf inactive
COC(=O)C(NC(C)=O)(Nc1nc2ccc(S(C)(=O)=O)cc2s1)C(F)(F)F (stereo not drawn)	RGS16-Gao -18 | RGS-Gao 97
NC(=O)SC/C(=N\S(=O)(=O)c1ccccc1)Nc1ccccc1	RGS7-Gao 268[activator], RGS4-Gao reg 350[activator], RGS16-Gao 418[activator] | Biotin-avidin inactive | RGS8-Gao confirm inactive | RGS7-Gao confirm inactive | RGS16-Gao conf inactive | RGS4-Gao single inactive | RGS19-Gao conf inactive
N#C/C(=C/c1ccc(N2CCOCC2)o1)C(=O)Nc1ccccc1	RGS7-Gao 198.2[activator], RGS4-Gao reg 159.0[activator] | Biotin-avidin inactive | RGS8-Gao confirm inactive | RGS7-Gao confirm inactive | RGS16-Gao conf inactive | RGS4-Gao single inactive | RGS19-Gao conf inactive
COc1ccc(S(=O)(=O)N(CC(=O)N2CCOCC2)Cc2ccccc2)cc1	RGS7-Gao 217.0[activator] | RGS-Gao 119.4 | Biotin-avidin inactive | RGS8-Gao confirm inactive | RGS7-Gao confirm inactive | RGS16-Gao conf inactive | RGS4-Gao single inactive | RGS19-Gao conf inactive
CCOc1ccc(CCNC(=O)C(C)n2nc(C)n3c(cc4occc43)c2=O)cc1OCC (stereo not drawn)	none
COc1cccc(Cn2c(Oc3ccccc3)nc3c2c(=O)n(C)c(=O)n3C)c1	RGS16-Gao -247.2 | RGS-Gao 83.5

From PubChem
